According to PubChem BioAssay:
“And” between values parts separate entries of the source, which are not always exact repeats. Identical values can stand only once. Results filed as inconclusive are left out. The source made the active and inactive calls.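 The calls were made as follows, unless noted: active = normalized viability below 100% at a tested concentration; inactive = the rest.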

Assays:
[1] = viability loss in pontine glioma line – cell-based, SU-DIPG-XVII, MIPE5.0, CellTiter-Glo, qHTS, dose response (AID 1347060; cut-off not given, nearly all actives have AC50 up to about 26 µM;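 as to AC50: cells exposed to compound for 48 hours before viability readout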); details: CellTiter-Glo ATP luminescence
[2] = viability loss in pontine glioma line – cell-based, JHH-DIPG-1, MIPE4.0, CellTiter-Glo, qHTS, dose response (AID 1347062; cut-off not given, nearly all actives have AC50 up to about 27 µM;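 as to AC50: cells exposed to compound for two days before readout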); details: JHH-DIPG-1 viability, CellTiter-Glo ATP luminescence
[3] = viability loss in pontine glioma line – cell-based, SU-DIPG-IV, MIPE4.0, CellTiter-Glo, qHTS, dose response (AID 1347063; cut-off not given, nearly all actives have AC50 up to about 30 µM;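 also: compound exposure lasted 48 hours before the viability readout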); details: CellTiter-Glo ATP luminescence
[4] = viability loss in pontine glioma line – cell-based, SU-DIPG-XIII, MIPE5.0, CellTiter-Glo, qHTS, dose response (AID 1347064; cut-off not given, nearly all actives have AC50 up to about 23 µM;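 as to AC50: cells exposed to compound for 48 hours before the viability read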); details: CellTiter-Glo ATP luminescence
[5] = growth inhibition of DIPG cells – cell-based, MIPE4.0 library, CellTiter-Glo luminescence, qHTS (AID 1347066; cut-off not given, nearly all actives have AC50 up to about 30 µM;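 also: cells exposed to compound for 48 hours before readout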); details: SU-DIPG-VI viability, CellTiter-Glo ATP luminescence
[6] = JHH-DIPG-1 glioma cell viability, MIPE5.0 library, CellTiter-Glo luminescence, qHTS (AID 1347067; cut-off not given, nearly all actives have AC50 up to about 26 µM;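 also: cells exposed to compound for 48 hours before readout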); details: JHH-DIPG-1 glioma viability, CellTiter-Glo ATP luminescence
[7] = growth inhibition of DIPG cells – cell-based, MIPE5.0 library, qHTS (AID 1347068; cut-off not given, nearly all actives have IC50 up to about 30 µM;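 as to IC50: cells exposed to compound for 48 hours before viability readout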); details: SU-DIPG-XXV viability
[8] = liver-stage malaria parasite load reduction – cell-based, known kinase inhibitor set, luminescence, hepatoma host viability (AID 624392; call rule not given here;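 also: infected cells incubated roughly two days before readout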); details: Plasmodium liver stage in hepatoma cells, luciferase luminescence, concentration not given here; liver cell % of control: measured here: host liver cell viability; parasite % of control: stronger effect = lower value
[9] = viability loss in pontine glioma line – cell-based, SU-DIPG-XXV, MIPE5.0, CellTiter-Glo, qHTS, dose response (AID 1347065; cut-off not given, nearly all actives have AC50 up to about 26 µM;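 also: cells exposed to compound for 48 hours before ATP readout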); details: CellTiter-Glo ATP luminescence
[10] = viability loss with induced miR-34 in A549 – imaging, A549 dox-inducible miR-34, nuclei and caspase counts, primary screen (AID 1347080;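 active = compounds whose cell count with miR-34 switched on is under 0.7 times the count with it off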); details: A549 miR-34 inducible, Hoechst nuclei count, 48 h
[11] = MELAS cybrid and Rieske KO viability enhancers – cell-based, MELAS cybrids, Rieske KO mouse fibroblasts, CellTiter-Glo, primary screen (AID 1508586;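 active = mean z-score across replicates of 1.96 or higher in either the MELAS or the Rieske mutant cell line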;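 also: z relative to plate mean and SD of compound and empty wells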); details: low glucose
[12] = drug combination growth inhibition, ovarian cancer – cell-based, oncology-focused library, rucaparib conditional, profiling panel (AID 1508598); details: patient-derived ovarian cancer cells, CellTiter-Glo viability, 144 h, stronger effect = lower value

O=C(O)C1=CO[C@@H](O[C@@H]2O[C@H](CO)[C@@H](O)[C@H](O)[C@H]2O)[C@@H]2C(CO)=CC[C@H]12
inactive: outcome [1] | outcome [2] | outcome [3] | outcome [4] | outcome [5] | outcome [6] | outcome [7]

O=C(Nc1cn[nH]c1-c1nc2ccc(CN3CCOCC3)cc2[nH]1)NC1CC1
inactive: parasite % of control [8] 0.367% and 0.333% and 0.278% | fold change ([10]; stronger effect = lower value, cell number ratio, induced over uninduced) 1.08 | viability ([12]; at 0.000305 µM, OCI-C5x cells, with rucaparib 10 µM, 100% = cells with rucaparib alone) 103% | viability ([12]; at 0.000305 µM, OCI-C5x cells, without rucaparib) 125% | viability ([12]; at 0.000305 µM, OCI-P5x cells, with rucaparib 20 µM, 100% = cells with rucaparib alone) 120% | viability ([12]; at 0.000305 µM, OCI-P5x cells, without rucaparib) 122% | viability ([12]; at 0.00122 µM, OCI-C5x cells, with rucaparib 10 µM, 100% = cells with rucaparib alone) 128% | viability ([12]; at 0.00122 µM, OCI-C5x cells, without rucaparib) 132% | viability ([12]; at 0.00122 µM, OCI-P5x cells, with rucaparib 20 µM, 100% = cells with rucaparib alone) 111% | viability ([12]; at 0.00122 µM, OCI-P5x cells, without rucaparib) 116% | viability ([12]; at 0.00488 µM, OCI-C5x cells, with rucaparib 10 µM, 100% = cells with rucaparib alone) 116% | viability ([12]; at 0.00488 µM, OCI-C5x cells, without rucaparib) 119% | viability ([12]; at 0.00488 µM, OCI-P5x cells, with rucaparib 20 µM, 100% = cells with rucaparib alone) 116% | viability ([12]; at 0.00488 µM, OCI-P5x cells, without rucaparib) 118% | viability ([12]; at 0.0195 µM, OCI-C5x cells, with rucaparib 10 µM, 100% = cells with rucaparib alone) 102% | viability ([12]; at 0.0195 µM, OCI-C5x cells, without rucaparib) 111% | viability ([12]; at 0.0195 µM, OCI-P5x cells, with rucaparib 20 µM, 100% = cells with rucaparib alone) 120% | viability ([12]; at 0.0195 µM, OCI-P5x cells, without rucaparib) 105% | viability ([12]; at 0.0781 µM, OCI-C5x cells, without rucaparib) 108% | viability ([12]; at 0.0781 µM, OCI-P5x cells, with rucaparib 20 µM, 100% = cells with rucaparib alone) 111% | viability ([12]; at 0.313 µM, OCI-C5x cells, without rucaparib) 104% | viability ([12]; at 0.313 µM, OCI-P5x cells, with rucaparib 20 µM, 100% = cells with rucaparib alone) 109% | viability ([12]; at 1.25 µM, OCI-P5x cells, with rucaparib 20 µM, 100% = cells with rucaparib alone) 118%
1190: cell count ([10]; measured here: total cells with miR-34 induction, stronger effect = lower value)
active: AC50 [1] 1.66 µM | AC50 [2] 10.5 µM | AC50 [3] 1.32 µM | AC50 [4] 5.9 µM | AC50 [9] 0.661 µM | AC50 [6] 1.86 µM | IC50 [7] 8.33 µM | z-score ([11]; MELAS cybrid survival, CellTiter-Glo 48 h, stronger effect = higher value) 2.04 | viability ([12]; at 0.0781 µM, OCI-C5x cells, with rucaparib 10 µM, 100% = cells with rucaparib alone) 82% | viability ([12]; at 0.0781 µM, OCI-P5x cells, without rucaparib) 76.9% | viability ([12]; at 0.313 µM, OCI-C5x cells, with rucaparib 10 µM, 100% = cells with rucaparib alone) 89.8% | viability ([12]; at 0.313 µM, OCI-P5x cells, without rucaparib) 66.7% | viability ([12]; at 1.25 µM, OCI-C5x cells, with rucaparib 10 µM, 100% = cells with rucaparib alone) 36.1% | viability ([12]; at 1.25 µM, OCI-C5x cells, without rucaparib) 48.8% | viability ([12]; at 1.25 µM, OCI-P5x cells, without rucaparib) 53.2% | viability ([12]; at 5 µM, OCI-C5x cells, with rucaparib 10 µM, 100% = cells with rucaparib alone) 26.8% | viability ([12]; at 5 µM, OCI-C5x cells, without rucaparib) 18.2% | viability ([12]; at 5 µM, OCI-P5x cells, with rucaparib 20 µM, 100% = cells with rucaparib alone) 39.6% | viability ([12]; at 5 µM, OCI-P5x cells, without rucaparib) 18.8%
1110: cell count ([10]; measured here: total cells without miR-34 induction)
44.3% and 46.2% and 49.7%: liver cell % of control [8]
0.829: fold change ([10]; measured here: relative caspase fold change +Dox/-Dox)
-1.89: z-score ([11]; Rieske KO mouse fibroblast survival, CellTiter-Glo 72 h)

COc1cc2nc(-c3cc(F)ccc3O)nc(N[C@@H]3CNC[C@H]3C(C)(C)O)c2cc1OC
active: AC50 [1] 9.34 µM | AC50 [2] 10.5 µM | AC50 [3] 9.35 µM | AC50 [4] 5.25 µM | AC50 [9] 4.17 µM | AC50 [6] 8.33 µM | IC50 [7] 4.17 µM
